Reference: the supplement of paper PMC6555819

Legend:
Assay in all cases: PBM binding z-score (relative to random genomic background probes); higher = stronger binding; sequences stand for … in GC…GCGATTGACAGCGTAGAATGAAGG
[1] = tested on: FXR:RXRa (NR concentration 270 nM, RXRa partner concentration 90 nM)
How it was run: (§1)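 Ligand-free nuclear receptor dimers were applied to custom Agilent 4×180K protein-binding microarrays whose double-stranded probes carried direct-repeat seeds, single-nucleotide variants, half-site ablations and random human genomic background sequences in 34-nt variable regions. Incubation lasted 1 h. Binding z-scores were computed against the random background probes from regression-normalized fluorescence.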

[2] = tested on: LXRa:RXRa (NR concentration 270 nM, RXRa partner concentration 90 nM)
How it was run: as §1

[3] = tested on: LXRa homodimer (NR concentration 270 nM)
How it was run: as §1

[4] = tested on: LXRb:RXRa (NR concentration 270 nM, RXRa partner concentration 90 nM)
How it was run: as §1

[5] = tested on: LXRb homodimer (NR concentration 270 nM)
How it was run: as §1

[6] = tested on: PPARa:RXRa (NR concentration 270 nM, RXRa partner concentration 90 nM)
How it was run: as §1

[7] = tested on: PPARg:RXRa (NR concentration 180 nM, RXRa partner concentration 90 nM)
How it was run: as §1

[8] = tested on: PPARg:RXRa 270nM:90nM, anti-RXR (NR concentration 270 nM, RXRa partner concentration 90 nM)
How it was run: as §1

[9] = tested on: PPARg:RXRa 30nM:10nM, anti-RXR (NR concentration 30 nM, RXRa partner concentration 10 nM)
How it was run: as §1

[10] = tested on: PPARg:RXRa 90nM:30nM, anti-RXR (NR concentration 90 nM, RXRa partner concentration 30 nM)
How it was run: as §1

| Sequence | PBM binding z-score [1] | PBM binding z-score [2] | PBM binding z-score [3] | PBM binding z-score [4] | PBM binding z-score [5] | PBM binding z-score [6] | PBM binding z-score [7] | PBM binding z-score [8] | PBM binding z-score [9] | PBM binding z-score [10] |
| --- | --- | --- | --- | --- | --- | --- | --- | --- | --- | --- |
| ATATGTAGGTCAGCTGGGGTCATTCAGACTAGGC | 6.69 | 6.41 | 5.01 | 5.39 | 1.51 | 6.15 | 9 | 7.13 | 5.31 | 7.16 |
| CGAACTAGGTCACCAGGACCGTGAAGAGGTTGGA | 3.87 | 2.36 | -0.1 | 1.5 | -0.339 | 4.88 | 8.27 | 6.8 | 4.02 | 6.42 |
| ATACCAAGGTCATCGTGAGGTCGTTGATACTAAC | 7.59 | 6.05 | 4.44 | 5.33 | 1.71 | 5.74 | 6.03 | 5.6 | 2.72 | 4.27 |
| AATACAGGGTCCTCGTAGGCCAGAGTACGCACAG | -0.0498 | -0.32 | -0.268 | -0.362 | -0.321 | 0.0293 | 0.721 | -0.0515 | -0.317 | -0.0938 |
| TCTCGGAGGTCACGAAGGTCAGAGCTTTCCAGAG | 7.49 | 6.31 | 3.52 | 5.6 | 0.683 | 6.27 | 7.7 | 7.54 | 4.57 | 6.59 |
| ATCGAAAGGTCGACGAGGAGAGTATACACCGTTT | 3.22 | 3.26 | -0.0644 | 2.71 | 0.517 | 4.05 | 2.55 | 2.76 | 1.4 | 1.8 |
| CGAACTAGGTCACCCGGACAGTGAAGAGGTTGGA | 3.91 | 2.15 | 0.102 | 1.65 | 0.00893 | 4.76 | 8.61 | 6.77 | 4.46 | 6.25 |
| ATATGTAGGTTAGGGTCGTTCAGAAAGTAGGGAA | 2.59 | 2.54 | 0.724 | 3.09 | 1.65 | 4.31 | 5.88 | 4.99 | 2.44 | 4.12 |
| ATCGAACGGTCGACGAGGTGAGTATACACCGTTT | -0.18 | -0.425 | -0.327 | -0.336 | -0.463 | -0.0739 | 0.937 | -0.158 | -0.0439 | -0.375 |
| CGAACTAGGACACCAGGACAGTGAAGAGGTTGGA | -0.0401 | -0.43 | -0.083 | -0.854 | -0.923 | 0.865 | 2.08 | 1.33 | 0.527 | 0.812 |
| ATCGAAAGGTCGAGGAGGTGAGTATACACCGTTT | 4.46 | 3.42 | -0.194 | 2.55 | 0.629 | 4.26 | 2.8 | 3.19 | 0.595 | 2.06 |
| TAGCCTAGGTCATGGGCCAGTTTACCACGCGAAC | 4.52 | 3.85 | 0.503 | 2.26 | -0.093 | 4.37 | 3.6 | 3.88 | 0.612 | 2.88 |
| ATATATAGGTTAGGGTCATTCAGAAAGTAGGGAA | 5.26 | 4.34 | 1.79 | 4.71 | 2.26 | 5.6 | 8.16 | 6.57 | 4.73 | 6.58 |
| CAAACTAGGTCACCAGGACAGTGAAGAGGTTGGA | 4.67 | 2.73 | 0.391 | 1.92 | 0.0732 | 5.18 | 9.26 | 7.14 | 5.2 | 7.09 |
| ATATGTAGGTTAGGGTCATACAGAAAGTAGGGAA | 4.95 | 4.24 | 0.95 | 4.42 | 1.32 | 5.66 | 8.3 | 6.82 | 4.46 | 6.69 |
| CGAACTAGGGCACCAGGACAGTGAAGAGGTTGGA | -0.211 | -0.347 | -0.377 | -0.672 | -1.24 | 2.31 | 4.04 | 3.54 | 1.13 | 2.7 |
| CGTCAAAGTTCAACTAAGTTAACGTAAAGCACGC | 7.25 | 5.95 | 4.61 | 4.33 | 2.56 | 4.99 | 5.09 | 5.05 | 2.33 | 4 |
| CTTTACGGGTCAAGGTTATAGCACGGGTGGTACG | 5.72 | 4.66 | 1.01 | 3.35 | 0.665 | 5.26 | 5.26 | 5.41 | 2.59 | 4.51 |
| TGAATGAGGTCAAAGATCAGGGAACGTGGCGTCG | 7.57 | 6.26 | 1.74 | 4.88 | 2.72 | 6.45 | 9.41 | 8.31 | 7.23 | 9.22 |
| CGAACTCGGTCACCAGGACAGTGAAGAGGTTGGA | 0.841 | 0.683 | 0.119 | -0.176 | -1.17 | 1.76 | 1.91 | 1.64 | -0.104 | 0.606 |
| ACTAGTTGGTAAGCTGAGGTCACACACAATTCGG | 2.58 | 3.17 | 2.68 | 3.35 | 0.606 | 3.57 | 1.54 | 1.96 | 0.653 | 1.13 |
| CGAACTAGGTAAAGGACAGTGAATCTCCGCACGC | -0.281 | -0.379 | -0.301 | -0.788 | -0.59 | 1.32 | 1.51 | 1.3 | -0.0812 | 0.891 |
| TCTGCTATGTCAACGATGGTCAGCTAATCTGCTA | -0.367 | -0.339 | -1.07 | -0.513 | -0.553 | -0.269 | -0.313 | 0.46 | 1.01 | 0.668 |
| TAGCCTAGGTCATTCAGGCGCCAGTATAGAAAGC | 5.09 | 3.26 | 0.555 | 2.5 | 0.661 | 3.35 | 2.01 | 2.37 | 0.32 | 1.41 |
